Screens: PubChem, National Center for Advancing Translational Sciences (NCATS)
Giardia FBPA inh-1 = blocks Giardia fructose-bisphosphate aldolase activity; Potency, µM (series often up to 59.6 µM), without a hit: at the top dose activity, negative = inhibition, actives largely listed as inhibitors; A8B2U2; purified Giardia FBPA; 0.71% of 290,000 active; also: potency is read from the fitted curve at half-maximal effect; nearly all actives have a fitted effect of over 55% in size
Target sequence (A8B2U2 whole entry, looked up): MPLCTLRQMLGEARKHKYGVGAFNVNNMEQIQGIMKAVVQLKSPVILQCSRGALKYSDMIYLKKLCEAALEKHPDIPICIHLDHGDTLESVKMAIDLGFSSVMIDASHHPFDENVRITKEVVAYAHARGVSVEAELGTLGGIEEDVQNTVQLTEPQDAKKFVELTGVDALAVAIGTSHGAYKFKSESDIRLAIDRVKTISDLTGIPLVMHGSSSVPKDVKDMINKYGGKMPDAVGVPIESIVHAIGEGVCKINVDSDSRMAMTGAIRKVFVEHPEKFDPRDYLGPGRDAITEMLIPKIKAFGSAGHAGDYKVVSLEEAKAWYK
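40 nM FBPA preincubated 10 min at RT with compound (up to 57.5 uM final), then substrate plus GAPDH/TPI/NAD/arsenate coupling and diaphorase/resazurin added. Fluorescence read after 20 min at RT, 525/598 nm.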
FMDV antiviral = antivirals against foot and mouth disease virus; Potency, µM (series often up to 57.9 µM), for inactives: at the top dose activity change, negative = inhibition, usual class: inhibitors; 1.2% of 410,000 active; FMDV antiviral cell-based qHTS; AID 1159524; calls by dose curve; tested in HEK293T cells; also: read-out not given here; potency is read from the fitted curve at half-maximal effect; nearly all actives have a fitted effect of over 45% in size
HCV inhibitor = HCV inhibition; Huh7.5.1 HCVcc-Cre infection, luciferase reporter, 44 h; Potency, µM (titrated, usually from 41.8 µM), for inactives: at the top dose activity change, negative = inhibition, actives largely listed as inhibitors; 3.4% of 340,000 active; also: potency is read from the fitted curve at half-maximal effect
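Antiviral activity was scored by luciferase reporter output from cells infected with HCVcc-Cre (~0.5 moi) in presence of compound, 44 h infection period, cells seeded 1,000/well 4 h prior.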
VACV Venus inh = vaccinia inhibition (Venus reporter). Potency, µM (highest dose often 36.5 µM), for inactives: at the highest dose activity change, negative = inhibition, usual class: inhibitors. 0.46% of 330,000 active. Vaccinia virus Venus reporter expression, fluorescence; calls by dose curve; tested in A549 cells; also: potency is read from the fitted curve at half-maximal effect; nearly all actives have a fitted effect of over 30% in size
VACV mCherry inh = vaccinia inhibition (mCherry reporter); Vaccinia virus mCherry reporter infection, fluorescence; Potency, µM (highest dose often 36.5 µM), for the others: at the highest dose activity change, negative = inhibition, hits mostly inhibitors; 0.63% of 310,000 active; calls by dose curve; tested in A549 cells; also: potency is read from the fitted curve at half-maximal effect; nearly all actives have a fitted effect of over 35% in size
HCMV inh = human cytomegalovirus inhibition; 4.5% of 410,000 active; activity change, negative = inhibition, % at 57.5 µM; AID 1259415; HFF cells, HCMV-luciferase reporter, 72 h; stronger effect = lower value; in the data active = activity change below about -60%; inconclusive = no clear call, values can overlap the other calls; inactive = above about -39%
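Luciferase read-out from HCMV-luciferase-infected HFFs (MOI 1 PFU/cell) 72 h post infection at 37C; compounds added after 16 h cell attachment; activity normalized between buffer-only basal and Salinomycin (10uM) inhibitor controls.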
Giardia growth = blocks growth of Giardia lamblia trophozoites | 5% of 1,500 active | shares compounds with Giardia FBPA inh-1 | Potency, µM (highest dose often 57.5 µM), for inactives: at the highest dose activity change, negative = inhibition, most hits filed as inhibitors | Giardia lamblia trophozoite growth inhibition;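 also: potency is read from the fitted curve at half-maximal effect; trophozoites exposed to compound for 48 h at 37 °C; nearly all actives have a fitted effect of over 70% in size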
Mammal cell tox = toxic to mammalian cells in Giardia aldolase counter-screen; mammalian cell viability counter-screen, qHTS; AID 2786; 4% of 1,500 active; Potency, µM (series often up to 57.5 µM), for inactives: at the top dose viability change, negative = toxicity, usual class: inhibitors; shares compounds with Giardia FBPA inh-1;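 also: Chinese hamster ovary cells used as mammalian cytotoxicity surrogate; viability measured as cellular ATP by luminescence; potency is read from the fitted curve at half-maximal effect; compound exposure lasted 48 h before reading; nearly all actives have a fitted effect of over 60% in size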
Giardia FBPA inh-2 = confirmation of Giardia fructose-bisphosphate aldolase inhibitors; Potency, µM (highest dose often 57.5 µM), inactives show at the top dose activity change, negative = inhibition, hits mostly inhibitors; purified Giardia aldolase enzyme activity, qHTS; shares compounds with Giardia FBPA inh-1; 5% of 1,500 active; also: potency is read from the fitted curve at half-maximal effect; nearly all actives have a fitted effect of over 45% in size
Rabbit FBPA inh = blocks rabbit muscle aldolase in Giardia aldolase selectivity test; shares compounds with Giardia FBPA inh-1; 4% of 1,500 active; Potency, µM (top dose mostly 57.5 µM), for the others: at the top dose activity, negative = inhibition, most hits filed as inhibitors; Rabbit muscle FBPA enzyme inhibition, selectivity counter-screen; AID 2794; also: potency is read from the fitted curve at half-maximal effect; nearly all actives have a fitted effect of over 60% in size
Target sequence (P00883 whole entry, looked up): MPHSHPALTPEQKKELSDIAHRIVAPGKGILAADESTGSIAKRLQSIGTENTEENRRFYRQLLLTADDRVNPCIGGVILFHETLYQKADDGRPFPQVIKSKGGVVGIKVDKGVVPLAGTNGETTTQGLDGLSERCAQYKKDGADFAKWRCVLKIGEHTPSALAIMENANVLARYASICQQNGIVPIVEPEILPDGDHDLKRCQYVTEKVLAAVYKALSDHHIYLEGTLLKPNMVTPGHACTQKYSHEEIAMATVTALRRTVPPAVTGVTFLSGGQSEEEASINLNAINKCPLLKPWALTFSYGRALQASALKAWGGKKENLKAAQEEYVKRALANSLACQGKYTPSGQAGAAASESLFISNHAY
GAPDH coupling = GAPDH inhibition flagged for Giardia aldolase hits | shares compounds with Giardia FBPA inh-1 | GAPDH coupling enzyme counterscreen, biochemical, qHTS | Potency, µM (top dose mostly 57.5 µM), for the others: top-dose activity change, negative = inhibition, actives largely listed as inhibitors | 6% of 1,500 active | AID 2795; also: potency is read from the fitted curve at half-maximal effect; nearly all actives have a fitted effect of over 55% in size
Active calls of the source: *; i = inactive; ? = inconclusive; . = not tested or not shown; [ ] = remark or other dose. Sampled rows, rich in hits. Any-hit rate of the full collection: about 7.5%. Unless noted, calls follow the shape of the dose curve; as a rule, active = well fitted curve in the direction sought with a large enough effect; inconclusive = small, poorly fitted or top-dose-only effect, or another doubt; inactive = no such curve, though single readings can be large; an effect the other way counts as inactive or inconclusive. % is scaled to controls: 0 for no effect and ±100 for the full control effect.

SMILES	Giardia FBPA inh-1	FMDV antiviral	HCV inhibitor	VACV Venus inh	VACV mCherry inh	HCMV inh	Giardia growth	Mammal cell tox	Giardia FBPA inh-2	Rabbit FBPA inh	GAPDH coupling
CC(=O)c1c(C)[nH]c(C(=O)CN2CCN(S(=O)(=O)c3ccccc3)CC2)c1C	.	?	8%	.	.	3	.	.	.	.	.
O=S(=O)(Nc1ccc(F)cc1F)c1ccc(Br)s1	.	31%	.	-9%	1%	7	.	.	.	.	.
O=c1c(CO)cc(CO)cc(CO)c1O	?	-16%	13%	.	.	-1	-4%[38.3 µM]	-10%	-23%	-10%	-16%
O=C(Nc1ccnn1C1CCN(C(=O)c2c(F)cccc2F)CC1)C1CC1	-8%	-15%	19%	-5%	i	15	.	.	.	.	.
CCN1CCc2c(sc(NC(=O)Cc3ccccc3)c2C(=O)OC)C1	14µM*	-13%	?	-15%	-23%	?	5%[10.4 µM]	4%	9%	12%	16%
CCC(C)NC(=O)CSc1nc2c(sc(=S)n2Cc2ccco2)c(=O)n1-c1ccccc1 (centres undefined)	1%	?	?	.	.	?	.	.	.	.	.
NS(=O)(=O)c1ccc(Cl)cc1[N+](=O)[O-]	-14%	-11%	3%	-12%	?	7	.	.	.	.	.
CC(C)C(C)NC(=O)COc1ccc(S(=O)(=O)N2CCOCC2)cc1Cl (centres undefined)	-3%	-4%	10%	.	.	-2	.	.	.	.	.
CCn1ncc(NC(=S)Nc2ccc3c(c2)OCO3)c1C(N)=O	18µM*	7%	6%	1%	-19%	-10	-20%[10.4 µM]	-12%	-23%	-10%	-9%
COC(=O)c1cc(C)nc2c1C(=O)C(=O)C=C2N1CCOCC1	0.25µM*	3.5µM*	2.5µM*	4.5µM*	?	-93*	25µM*	20µM*	1.3µM*	1.4µM*	1.4µM*
O=C1/C(=C/c2ccco2)SC(=S)N1c1cccnc1	8.9µM*	-8%	?	2%	?	-9	?	-5%	-14%	-1%	-3%
COc1ccc(NC(=O)c2ccc(-n3cncn3)c([N+](=O)[O-])c2)cc1OC	.	-1%	?	-11%	i	-18	.	.	.	.	.
CCOC(=O)C1CCN(Cc2ccccn2)CC1	18µM*	.	.	.	.	.	?	-2%	0%	11%	5%
COc1ccc(OC)c(C2CC(=O)N3CN(c4ccc(C)c(Cl)c4)CSC3=C2C#N)c1 (centres undefined)	5µM*	0%	-3%	16%	-20%	?	-7%[10.4 µM]	6%	?	?	-27%
Cn1c(Cc2ccccc2)nc2cnc(Nc3cccc(C(F)(F)F)c3)cc21	.	.	.	.	.	14	.	.	.	.	.
COc1ccc(OCCN(C)CC(=O)Nc2c(C)cccc2C)cc1	14µM*	-12%	-26%	3%	0%	28	-10%[10.4 µM]	11%	6%	1%	11%
CSc1ccc(-c2sc(Nc3ccccc3)n[n+]2-c2ccccc2)cc1	25µM*	-13%	-30%	?	-14%	.	-28%	-24%	-1%	9%	2%
CC(C)c1cccc(OCCCCN(C)C)c1	16µM*	-10%	-2%	-5%	-19%	-20	?	-6%	8%	6%	2%
O=[N+]([O-])c1ccccc1/C=C/CN1CCSCC1	16µM*	-1%	15%	.	.	42	?	19%	-1%	13%	-4%
CCOc1ccc(OCC)c(NC(=O)CN2CCN(CC(=O)NC(C)C)CC2)c1	32µM*	?	-18%	.	.	3	25%	-12%	-1%	2%	8%
COc1ccccc1CN1CCN(Cc2ccco2)CC1	16µM*	-7%	3%	7%	-7%	24	-6%[10.4 µM]	0%	4%	3%	8%
Cc1cc(C(=O)NNC(=S)Nc2ccccc2)nn1C	-9%	43%	13%	-21%	-17%	129	.	.	.	.	.
COc1ccccc1CNC(=O)c1ccc(Cn2c(SCc3ccccc3)nc3cccnc32)cc1	.	9%	.	-14%	-14%	-17	.	.	.	.	.
CCOc1ccc2[nH]c(S(=O)(=O)CC)nc2c1Cl	3.5µM*	-2%	21%	-6%	-17%	-12	-18%[38.3 µM]	1%	-11%	-3%	1%
O=C(O)c1cccc(-c2ccc(/C=N/Nc3nn[nH]n3)o2)c1	16µM*	54%	19%	-13%	-9%	25	-12%	5%	-1%	-11%	-1%
SMILES	Giardia FBPA inh-1	FMDV antiviral	HCV inhibitor	VACV Venus inh	VACV mCherry inh	HCMV inh	Giardia growth	Mammal cell tox	Giardia FBPA inh-2	Rabbit FBPA inh	GAPDH coupling
O=C(CSc1nc2c([nH]c3ccccc32)c(=O)n1-c1ccccc1)N1CCCc2ccccc21	.	1%	.	-10%	-9%	31	.	.	.	.	.
CCCCCC1=C2CNC(C)(C(=O)OC)C=C2C(C)C1=O (centres undefined)	-16%	.	.	.	.	.	.	.	.	.	.
COc1cc(OC)c(C2CC(=O)N3CN(C)CSC3=C2C#N)cc1OC (centres undefined)	0.56µM*	-24%	3%	-10%	-1%	7	6%[38.3 µM]	-11%	?	-27%	?
OC(c1ccc(-c2ccccc2)cc1)c1ncc(-c2ccc(C(F)(F)F)cc2)[nH]1 (centres undefined)	.	-23%	.	-18%	0%	-18	.	.	.	.	.
NC(=O)c1c(NC(=O)c2ccccc2)sc2c1CCN(Cc1ccccc1)C2	16µM*	9%	-22%	-10%	3%	?	?	-17%	0%	2%	10%
O=C(Cn1c(=O)n(-c2ccccc2Cl)c(=O)c2sc3ccccc3c21)NC1CCCCC1	.	-6%	.	-8%	-6%	11	.	.	.	.	.
COc1cc(/C=N/N=C2/NC(=O)C(Cc3ccc(F)cc3)S2)ccc1O (centres undefined)	4%	3%	2%	-23%	?	-19	.	.	.	.	.
CCOc1ccc(CNc2ccc(N3CCCC3)cc2)cc1	0.5µM*	-16%	-22%	12%	10%	143	-14%[38.3 µM]	-11%	?	?	?
Cc1ccc(S(=O)(=O)N2CCCCC2)cc1NC(=O)CNCc1ccco1	7.9µM*	6%	-5%	.	.	-27	?	7%	9%	3%	1%
Cc1cnc(-n2ncc(C(=O)N(C)CC3COCCO3)c2C2CC2)nc1-c1cccs1 (centres undefined)	.	49%	.	1%	-9%	.	.	.	.	.	.
CC(C)C(=O)NC(c1ccc(N(C)C)cc1)c1c(O)ccc2ccccc12 (centres undefined)	-10%	24%	?	.	.	0	.	.	.	.	.
